# Unmarked numbers belong to inactive results.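 How the source made its calls: active means GFP response above 150% of the DMSO level; inconclusive means fewer than 70 events counted for a yeast strain; inactive means the rest.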
# Test: yeast AGP1-GFP fluorescence change, single-dose – cell-based, flow cytometry, S. cerevisiae, cherry picks, confirmation (AID 2273);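 further: median GFP channel fluorescence over the whole cell population gate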
# Details: S. cerevisiae AGP1-GFP strain, 3 h, at 10 µM
compound,measurement,value
CCN(CC)c1ccc2cc(-c3nc(-c4ccc(OC)cc4)cs3)c(=O)oc2c1,"GFP response, % of DMSO",108%

# — PubChem BioAssay
